AMA1 RON2 block – qHTS for Inhibitors of AMA1-RON; Towards Development of Antimalarial Drug Lead: Primary Screen; Plasmodium falciparum AMA1 (3D7) - RON2 peptide interaction; AlphaScreen AMA1-biotinylated RON2 peptide binding; Potency, µM (series often up to 58.2 µM), for the others: at the top dose activity change, negative = inhibition, most hits filed as inhibitors; 360,000 compounds, 0.2% hits; AID 720542, 2013; active = well fitted inhibition curve with a large enough effect; inconclusive = small, poorly fitted or top-dose-only effect; inactive = no such curve, though single readings can be large or run the other way;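 note: potency is the fitted concentration of half-maximal effect; 0% = vehicle wells and -100% = peptide control; nearly all actives have a fitted effect of over 45% in size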
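AMA1 (3D7) with his tag at 25 nM final met compounds first, then biotinylated RON2 peptide at 25 nM; detection used donor plus acceptor beads, 10 µg/mL apiece, read by AlphaScreen after 30 min at room temperature.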
Cycloheximide cs – Cycloheximide Counterscreen for Small Molecule Inhibitors of Shiga Toxin. cell reporter, cycloheximide protein synthesis inhibition counterscreen. max response, %. 300,000 compounds, 12% hits. AID 2314, 2010; in the data active = max response mostly above about 13%, no sharp cut-off; inactive = mostly below about 14%; note: read at 38.3 µM for the half of the compounds with a filed dose; 0% is about no effect
Lassa entry inh – qHTS for Inhibitors of binding or entry into cells for Lassa Virus. Potency, µM (highest dose often 37.9 µM), for inactives: top-dose activity change, negative = inhibition, actives largely listed as inhibitors. Lassa virus pseudotype entry inhibition, cell reporter. 300,000 compounds, 1.2% hits; calls by dose curve; tested in HEK293 cells; note: potency is the fitted concentration of half-maximal effect; % is set by controls: 0 for no effect and ±100 for the full control effect; nearly all actives have a fitted effect of over 50% in size
Marburg entry inh – qHTS for inhibitors of binding or entry into cells for Marburg Virus. Potency, µM (top dose mostly 37.8 µM), inactives show top-dose activity change, negative = inhibition, usual class: inhibitors. 300,000 compounds, 1.8% hits. Marburg virus pseudotyped entry inhibition, cell reporter. AID 540276, 2011; calls by dose curve; tested in HEK293 cells; note: potency is the fitted concentration of half-maximal effect; % is set by controls: 0 for no effect and ±100 for the full control effect
Shiga inhibitor – A qHTS for Small Molecule Inhibitors of Shiga Toxin | Vero cells, Shiga toxin protein synthesis inhibition reporter | inhibition, % at 38.7 µM | 290,000 compounds, 9.2% hits | AID 2315, 2010; in the data active = inhibition mostly above about 28%, no sharp cut-off; inactive = mostly below about 43%; note: 0% is about no effect
An asterisk follows results filed as active; ? = inconclusive; . = no result given; + = active, no number; [ ] = dose if it differs, or a comment. The sample as a whole holds a higher share of hits than the screen did.

SMILES	AMA1 RON2 block	Cycloheximide cs	Lassa entry inh	Marburg entry inh	Shiga inhibitor
c1ccc(NC2=NCCS2)cc1	-5.9%	-0.5	.	.	28.3
O=C(NC1CC1)c1ccc(-c2cnc3cccnn23)cc1	-0.8%	.	.	.	.
COc1ccc(/C=C/C(=O)O)cc1S(=O)(=O)N1CCC(C)CC1	-4.3%	0.6	.	.	4.2
Cc1ccc(S(=O)(=O)Nc2c(C(=O)O)[nH]c3ccccc23)c(C)c1	-5.9%	-1.0	.	.	9.5
CCOC(=O)c1ccc(NS(=O)(=O)c2cc3c(cc2C)n(C)c(=O)c(=O)n3C)cc1	.	.	1.6%[46.1 µM]	.	.
CC1CCN(Cc2nnc(-c3cccc(Br)c3)o2)CC1	8.2%	34.1*	-5.2%[46.1 µM]	5.1%[46.1 µM]	31.8*
C[C@@H]1C=C(C(=O)NCc2nc3ccccc3[nH]2)O[C@H](OCCCCO)C1	16.5%	.	.	.	.
CC1CCN(C(=O)Cn2ncc3c4ccccc4n(C)c3c2=O)CC1	-17.6%	0.8	13.4%	2.1%[46.1 µM]	21.4
CN=Cc1nc(-c2ccccc2)oc1O	-5.1%	29.8*	?	?	+
COc1ccc(/C(N)=N/OC(=O)Cc2ccc(OC)c(OC)c2)cc1	-0.6%	17.8	-17.2%	?	25.9
COc1ccccc1NC(=S)NNC(=O)c1nn(C)cc1Cl	0.0%	14.1	2.0%	5.5%[46.1 µM]	45.0
CC(=O)Nc1ccc(Nc2ncnc3ccccc23)cc1	.	14.2*	.	.	25.9
CCn1c2ccccc2c2cc(NC(C)=O)ccc21	4.1%	-1.5	14.1%	18.3%[46.1 µM]	-13.5
CC(C)(C)n1[nH]c2c3c(ccc2c1=O)C(=O)c1ccccc1C3=O	-9.9%	24.2*	?	?	44.2
C=CCNC(=O)c1ccc(C(=O)c2ccccc2)cc1	18.1%	24.0*	-9.6%	1.1%	109.9*
Cc1cccc(C)c1OCc1cc(C(=O)N2CCCCCCC2)no1	-4.4%	42.9*	?	?	48.6*
COc1cccc(NC(=O)CCSc2ccc3ccccc3n2)c1	-7.1%	15.4*	-10.0%	-5.4%	16.6
O=C(Nc1ccc(Cl)c(-c2nc3ccccc3[nH]2)c1)c1ccc2c(c1)OCO2	-4.7%	19.8*	?	?	-39.7
Cc1ccc(Cl)cc1Nc1nc(-c2sc(NC(=O)c3cccc(Cl)c3)nc2C)cs1	.	10.8	.	.	-2.8
Cc1nc2nc(SCC(=O)C(C)(C)C)[nH]c2cc1Br	-5.8%	-2.4	?	24.7%	35.6
Cn1c(=N)n(CC(=O)c2ccc(Br)cc2)c2ccccc21	27.0%	.	10µM*	?	.
CSc1cccc(NC(=S)N(CCN(C)C)C(C)c2ccccn2)c1 (stereo not given)	1.8%	1.0	?	10µM*	-3.4
c1ccc(N2CCN(c3ccccc3)C2c2cccnc2)cc1	-6.6%	25.6*	-0.2%	6.4%	48.2*
Cc1ccc(C(=O)Nc2cccc(NC(=O)c3ccc(C)o3)n2)o1	-5.8%	6.0	?	-3.8%[46.1 µM]	15.3
CN(C(=O)COC(=O)c1sc2ccccc2c1Cl)C1CCCCC1	3.6%[2.32 µM]	17.3	11.8%	?	54.7*
SMILES	AMA1 RON2 block	Cycloheximide cs	Lassa entry inh	Marburg entry inh	Shiga inhibitor
Cc1ccc(/C=N/NC(=O)Cc2cccn2C)s1	-0.6%	49.1*	?	10.4%	58.2*
Cc1ccccc1NC(=O)c1cnc2sc(N3CCCC3)nn2c1=O	.	.	-7.2%[46.1 µM]	.	.
O=C(CSc1n[nH]c(-c2ccncc2)n1)c1ccccc1	-5.7%	-1.0	?	6.3%	21.3
Cc1ccc(OCC(=O)Nc2ccc3nc(SCC(=O)N4CCCC4)sc3c2)cc1	.	.	0.7%[46.1 µM]	4.5%[46.1 µM]	.
COC(=O)c1ccc(CNC(=O)C2CCC(=O)N(CCc3ccccc3)C2)cc1 (stereo not given)	-1.8%	0.4	?	-24.6%[46.1 µM]	-6.8
N#C/C(=C\c1ccc(-c2cc(Cl)ccc2Cl)o1)C(=O)Nc1cccc2ncccc12	.	.	3.66µM*	?	.

From PubChem
